Test results: the supplement of paper PMC7669877
± gives the uncertainty stated by the source.

Each compound was assayed on Candidatus Liberibacter solanacearum in potato hairy roots (assay: relative CLso titer (% of untreated control); higher = less inhibition of bacterial titer). Settings: 10 µM; 72 h.
Method: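 Primary screen of ~220 Spectrum collection (MicroSource) compounds at 10 µM (0.1% DMSO) on Candidatus Liberibacter solanacearum-infected potato hairy roots in multi-well plates (Gamborg B-5 medium, vacuum infiltrated, 21 °C, dark, 72 h). CLso titer was measured by qPCR of 16S rDNA normalised to potato RPL2 (2^-ddCq), pairwise-standardised against untreated controls, averaged over two biological replicates and expressed as % of untreated.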

| SMILES | relative CLso titer |
| --- | --- |
| Cc1ccc(S(=O)(=O)NC(=O)NN2CCCCCC2)cc1 | 83.2 ± 12% |
| CNCCCN1c2ccccc2CCc2ccccc21 | 144 ± 1.5% |
| Nc1ccc(C(=O)Oc2ccccc2)c(O)c1 | 102 ± 12% |
| CO[C@@]12[C@H](COC(N)=O)C3=C(C(=O)C(C)=C(N)C3=O)N1C[C@@H]1N[C@@H]12 | 85 ± 10% |
| CC12CCC(CC1=O)C2(C)C (stereo not given) | 97 ± 38% |
| Nc1ncnc2c1ncn2[C@@H]1O[C@H](CO)[C@@H](O)[C@H]1O | 51.4 ± 22% |
| CN(C)CCC=C1c2ccccc2CCc2ccccc21 | 49 ± 2.5% |
| CC(=O)N(O)CCCCCNC(=O)CCC(=O)N(O)CCCCCNC(=O)CCC(=O)N(O)CCCCCN | 210 ± 59% |
| C=C1CC[C@H](O)C/C1=C/C=C1\CCC[C@]2(C)[C@@H]([C@H](C)/C=C/[C@H](C)C(C)C)CC[C@@H]12 | 113 ± 37% |
| CN(C)CCCN1c2ccccc2Sc2ccc(Cl)cc21 | 46.9 ± 8.8% |
| CCCNC(=O)NS(=O)(=O)c1ccc(Cl)cc1 | 38.9 ± 4.5% |
| CCOC(=O)[C@H](CCc1ccccc1)N[C@@H](C)C(=O)N(CC(=O)O)C1Cc2ccccc2C1 | 90.7 ± 30% |
| CN(C)CCOC(c1ccccc1)c1ccccc1.Cn1c(=O)c2[nH]c(Cl)nc2n(C)c1=O | 127 ± 74% |
| COc1cc(NS(=O)(=O)c2ccc(N)cc2)nc(OC)n1 | 96 ± 21% |
| C[N+](C)(C)CCOC(N)=O | 41.99 ± 0.24% |
| O=C(O)CCC(=O)OC[C@@H](NC(=O)C(Cl)Cl)[C@H](O)c1ccc([N+](=O)[O-])cc1 | 49.1 ± 3.2% |
| CN(CCOc1ccc(CC2SC(=O)NC2=O)cc1)c1ccccn1 (stereo not given) | 87.5 ± 30% |
| CNC(=C[N+](=O)[O-])NCCSCc1ccc(CN(C)C)o1 | 109 ± 2.3% |
| C[C@@H]1NC(=O)[C@@H](N)CNC(=O)[C@H](C2CCNC(=N)N2)NC(=O)/C(=C/NC(N)=O)NC(=O)[C@H](CNC(=O)CC(N)CCCN)NC1=O.N=C1NCCC([C@@H]2NC(=O)/C(=C/NC(N)=O)NC(=O)[C@H](CNC(=O)CC(N)CCCN)NC(=O)[C@H](CO)NC(=O)[C@@H](N)CNC2=O)N1 (stereo not given in full) | 63.2 ± 9.8% |
| CCS(=O)(=O)CCn1c([N+](=O)[O-])cnc1C | 116 ± 0.28% |

| SMILES | relative CLso titer |
| --- | --- |
| CC1(C)[C@@H](OC(=O)CCC(=O)O)CC[C@]2(C)[C@H]3C(=O)C=C4[C@@H]5C[C@@](C)(C(=O)O)CC[C@]5(C)CC[C@@]4(C)[C@]3(C)CC[C@@H]12 | 132 ± 30% |
| CC(C(=O)O)c1cccc(C(=O)c2ccccc2)c1 (stereo not given) | 132 ± 34% |
| CC1=C(/C=C/C(C)=C/C=C/C(C)=C/C(=O)O)C(C)(C)CCC1 | 132 ± 9.7% |
| C[C@H](CCC(=O)O)[C@H]1CC[C@H]2[C@@H]3C(=O)C[C@@H]4CC(=O)CC[C@]4(C)[C@H]3CC(=O)[C@]12C | 212 ± 78% |
| Clc1ccc(CSC(Cn2ccnc2)c2ccc(Cl)cc2Cl)cc1 (stereo not given) | 111 ± 31% |
| C[C@@H]1C[C@H]2[C@@H]3CCC4=CC(=O)C=C[C@]4(C)[C@@]3(F)[C@@H](O)C[C@]2(C)[C@@]1(O)C(=O)COP(=O)(O)O | 137 ± 29% |
| C1CCN2C[C@@H]3C[C@@H](CN4CCCC[C@@H]34)[C@H]2C1 | 93.9 ± 8% |
| CO[C@@]1(NC(=O)CSCC#N)C(=O)N2C(C(=O)O)=C(CSc3nnnn3C)CS[C@@H]21 | 114 ± 30% |
| C#C[C@]1(O)CC[C@H]2[C@@H]3CCC4=Cc5oncc5C[C@]4(C)[C@H]3CC[C@@]21C | 154 ± 40% |
| CC1(C)OC(=O)NC1=O | 65.8 ± 3.9% |
| Nc1ncn([C@@H]2O[C@H](CO)[C@@H](O)[C@H]2O)c(=O)n1 | 64.8 ± 5.8% |
| CCOc1ccc(Cc2cc([C@@H]3O[C@H](CO)[C@@H](O)[C@H](O)[C@H]3O)ccc2Cl)cc1 | 99 ± 3% |
| Nc1ccc(S(=O)(=O)Nc2ccc(Cl)nn2)cc1 | 52.4 ± 4.8% |
| Oc1c(Cl)cc(Cl)cc1Sc1cc(Cl)cc(Cl)c1O | 55.8 ± 6.5% |
| Cc1cc(-c2ccccc2)nnc1NCCN1CCOCC1 | 86.8 ± 63% |
| COC(=O)Nc1nc2cc(C(=O)c3cccs3)ccc2[nH]1 | 79.7 ± 6.4% |
| CC1=C(C(=O)O)N2C(=O)[C@@H](NC(=O)[C@H](N)C3=CCC=CC3)[C@H]2SC1 | 114 ± 86% |
| Oc1ccc(Cl)c2cccnc12 | 36.8 ± 11% |
| NS(=O)(=O)c1cc(C2(O)NC(=O)c3ccccc32)ccc1Cl (stereo not given) | 58.5 ± 3.2% |
| CC(=O)N[C@@H](CS)C(=O)O | 55.7 ± 25% |
